Screens as filed in PubChem BioAssay.
TrxR1 substrate: substrates of rat thioredoxin reductase 1; O89049; purified TrxR1 substrate turnover, NADPH consumption readout; Potency, µM (doses to about 114 µM), without a hit: top-dose activity change, negative = substrate turnover; 390,000 compounds, 0.01% hits; also: potency is read from the fitted curve at half-maximal effect; % is scaled to controls: 0 for no effect and ±100 for the full control effect; nearly all actives have a fitted effect of over 50% in size
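Rat TrxR1, dispensed at 90 nM, was prereduced with 400 uM NADPH (final) for 5 min at ~22 deg C, then incubated with compound 15 min before 400 uM selenite. A first-read NADPH fluorescence drop versus no-compound background flagged substrates.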
rTrxR1 inhibitor: inhibitors of rat thioredoxin reductase 1; recombinant rTrxR1, NADPH fluorescence consumption, selenite substrate; AID 588453; Potency, µM (titrated, usually from 114 µM), without a hit: top-dose activity change, negative = inhibition, actives largely listed as inhibitors; 390,000 compounds, 1% hits; also: potency is read from the fitted curve at half-maximal effect; % is scaled to controls: 0 for no effect and ±100 for the full control effect; nearly all actives have a fitted effect of over 65% in size
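Rat TrxR1 (90 nM in the dispensed reagent) was pre-reduced with 400 uM NADPH for 5 min at room temperature, then incubated with compound for 15 min. After 400 uM selenite was added, NADPH fluorescence (Ex 340/Em 450 nm) was followed for 8 min.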
HEK293 tox: cytotoxicity in counter-screen for GLP-1R inverse agonists; 410,000 compounds, 0.13% hits; Potency, µM (doses to about 38.3 µM), for the others: at the top dose activity change, negative = inhibition, usual class: inhibitors; HEK293 cAMP-luciferase reporter cells, luminescence, 24 h;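 also: loss of luciferase light is scored as toxicity; potency is read from the fitted curve at half-maximal effect; % is scaled to controls: 0 for no effect and ±100 for the full control effect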
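Seeding density was 200 cells/uL; after overnight-length (12 h) culture, 23 nL compounds went on for 24 h at 37 °C. Readout used a luciferase detection reagent, luminescence taken after 12 min at room temperature.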
IDH1 R132H inh: inhibitors of human mutant IDH1 R132H; IDH1-R132H enzyme, NADPH consumption, diaphorase/resazurin fluorescence; 390,000 compounds, 0.093% hits; Potency, µM (highest dose often 76.6 µM), for inactives: top-dose activity change, negative = inhibition, hits mostly inhibitors; also: potency is read from the fitted curve at half-maximal effect; % is scaled to controls: 0 for no effect and ±100 for the full control effect; nearly all actives have a fitted effect of over 65% in size
Target sequence (O75874 whole entry R132H, stated change not applied): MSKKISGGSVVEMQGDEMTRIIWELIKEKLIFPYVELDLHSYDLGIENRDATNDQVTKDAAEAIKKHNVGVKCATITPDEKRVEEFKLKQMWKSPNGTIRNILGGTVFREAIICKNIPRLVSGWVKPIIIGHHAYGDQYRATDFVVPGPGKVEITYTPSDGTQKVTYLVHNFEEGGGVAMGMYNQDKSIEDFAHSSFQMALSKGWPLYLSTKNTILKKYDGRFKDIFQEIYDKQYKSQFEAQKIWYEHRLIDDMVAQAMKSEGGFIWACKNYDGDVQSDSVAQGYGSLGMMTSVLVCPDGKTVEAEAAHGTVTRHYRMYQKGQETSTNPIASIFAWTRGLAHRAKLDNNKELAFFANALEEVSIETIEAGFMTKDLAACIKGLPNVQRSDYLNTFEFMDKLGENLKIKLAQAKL
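IDH1-R132H (0.5 ug/mL) preincubated 30 min with compound, then NADPH (0.016 mM) and alpha-KG (2 mM) added; 80 min at RT, pH 7.5. Remaining NADPH coupled via diaphorase/resazurin to fluorescence (540/590 nm); concentration-response curves normalized to no-enzyme control.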
GLP1R ag: activates the human GLP-1 receptor; P43220; HEK293 GLP-1R CRE-luciferase, luminescence, 4-6 h; cells express a hypersensitive GLP-1R form; Potency, µM (doses to about 45.6 µM), for inactives: at the highest dose activation, most hits filed as activators; 380,000 compounds, 0.007% hits; also: potency is read from the fitted curve at half-maximal effect; % of control where 0% means no effect
GLP1R inv ag: inverse agonists of human GLP-1 receptor; P43220; Potency, µM (top dose mostly 38.3 µM), for the others: at the top dose activity change, negative = inhibition, hits mostly inhibitors; AID 624417; HEK293 GLP-1R CRE-luciferase, luminescence, 24 h; GLP-1R form is constitutively active; 410,000 compounds, 1.6% hits; also: potency is read from the fitted curve at half-maximal effect; % is scaled to controls: 0 for no effect and ±100 for the full control effect; nearly all actives have a fitted effect of over 55% in size
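Stable HEK293 clone (constitutively active GLP-1R + cAMP-response luciferase); 200 cells/uL plated, 12 h pre-culture, compound 24 hr, 37 deg C/5% CO2; detection reagent 12 min RT; luminescence.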
IDH1 autofl: interferes with resorufin fluorescence in IDH1 counter-screen; inhibition of signal, % at 51.2 µM; shares compounds with IDH1 R132H inh; 750 tested, under 10 active; Resorufin detection reagent fluorescence interference, cell-free;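 also: 0% = wells with normal resorufin and full inhibition = wells lacking resorufin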
WT IDH1 inh: inhibits human wild-type IDH1, mutant selectivity check; Potency, µM (top dose mostly 115 µM), inactives show top-dose activity change, negative = inhibition, usual class: inhibitors; WT IDH1 enzyme, NADPH diaphorase/resazurin fluorescence; shares compounds with IDH1 R132H inh; 750 compounds, 9% hits; AID 623995;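 also: potency is read from the fitted curve at half-maximal effect; 0% = full WT IDH1 enzyme control and full inhibition = no enzyme wells; nearly all actives have a fitted effect of over 55% in size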
Target sequence (O75874 whole entry, looked up): as the sequence (O75874 whole entry R132H, stated change not applied) above, with H132R counted along it
mIDH1 confirm: mutant IDH1 (human) inhibition, confirmed; shares compounds with IDH1 R132H inh; IDH1 R132H enzyme, NADPH diaphorase/resazurin fluorescence; Potency, µM (series often up to 76.6 µM), for inactives: at the top dose activity change, negative = inhibition, usual class: inhibitors; 750 compounds, 83% hits; AID 624002; also: potency is read from the fitted curve at half-maximal effect; nearly all actives have a fitted effect of over 50% in size
An asterisk follows results filed as active; u = inconclusive; x = no result given; [ ] = remark or other dose. The list is not random: actives were taken first. Their share in the collection is about 2.7%. Calls follow the shape of the dose curve; as a rule, active = well fitted curve in the direction sought with a large enough effect; inconclusive = small, poorly fitted or top-dose-only effect, or another doubt; inactive = no such curve, though single readings can be large; an effect the other way counts as inactive or inconclusive.

SMILES	TrxR1 substrate	rTrxR1 inhibitor	HEK293 tox	IDH1 R132H inh	GLP1R ag	GLP1R inv ag	IDH1 autofl	WT IDH1 inh	mIDH1 confirm
CC(=O)Nc1nnc(SCc2ccc(F)cc2)s1	11%	28%	2%	3%	-1%	33%	x	x	x
CCOC(=O)c1nn(-c2ccc(F)cc2)c(-c2ccccc2)c1C(=O)c1ccccc1	-8%	8%	14%	3%	-29%	u	x	x	x
COc1cc(-c2cc(C(=O)Nc3ccc(S(N)(=O)=O)cc3)c3ccccc3n2)cc(OC)c1OC	-8%	-1%	-26%	u	19%	u	-1	1%	u
CC(OC(=O)c1ccccc1OCC(=O)Nc1ccc(Br)cc1)C(=O)NC1CCCC1 (stereo unspecified)	-7%	-6%	x	x	x	x	x	x	x
COc1cc(C2c3c(-c4ccccc4O)n[nH]c3C(=O)N2CCO)ccc1OCc1ccccc1 (stereo unspecified)	3%	16%	8%	u	x	2%	1	-5%	28µM*
CN1CC2(Cc3cc([N+](=O)[O-])ccc31)C(=O)OC(C)(C)OC2=O	-8%	-7%	x	x	x	x	x	x	x
Oc1ccc2ccccc2c1SSc1c(O)ccc2ccccc12	-6%[57.1 µM]	u	x	x	x	x	x	x	x
Cc1ccc(CCNC(=O)Cn2nc(-c3ccc(C)cc3)ccc2=O)cc1	0%[57.1 µM]	17%[57.1 µM]	9%	2%	x	-7%	x	x	x
CCc1ccc2c(c1)C(NC(C)=O)C(=O)N2CCN1CCOCC1 (stereo unspecified)	2%	6%	-17%	46µM*	0%	1%	-1	u	25µM*
Cc1nn(-c2ccccc2)c(Cl)c1CN(C(=O)CCl)c1ccc(Cl)cc1	-10%	22µM*	u	52µM*	-40%	u	-2	-2%	28µM*
O=C(Nc1ccn(Cc2ccccc2F)n1)c1ccc(COc2ccccc2Cl)cc1	-4%	3%	-12%	5%	-4%	u	x	x	x
COc1cc(OC)c(NC(=O)Cn2cnc3c(nc4n3CCCCC4)c2=O)cc1Cl	-6%	5%	-1%	0%	x	6%	x	x	x
CN1C(=O)/C(=C\C(=O)c2cccs2)c2ccccc21	0%[57.1 µM]	-23%[57.1 µM]	u	9%	-1%	u	x	x	x
Cc1ccc(-n2ncc3c(=O)[nH]c(SCC(=O)N4CCCc5ccccc54)nc32)cc1	9%[57.1 µM]	12%	-4%	u	1%	51%	-6	10%	28µM*
COc1ccc(CNC(=O)Cn2ccc3cc(S(=O)(=O)N4CCCCCC4)ccc32)cc1OC	-2%	9%	-10%	2%	x	-26%	x	x	x
COc1cc2c(-c3ccccc3Cl)nc3c(c(C)nn3-c3ccccc3)c2cc1OC	30%	13%	-1%	u	x	u	-2	0%	5µM*
O=S(=O)(NCC(Nc1ccc(Cl)cc1)c1ccccc1)c1ccccc1 (stereo unspecified)	-4%	4%	u	u	-16%	u	2	-6%	22µM*
CC(C)=CCC/C(C)=C/CNC(=O)C[C@H]1C[C@H](C(=O)N2CCCCC2)[C@@]2(C)c3[nH]c4cc(CCC(=O)N(C)C)ccc4c3CCN2C1=O	-6%	3%	-9%	u	-2%	-19%	-7	-8%	25µM*
COc1cccc(-c2nc(SC(C(C)=O)C(=O)N(C)C)c3c(=O)n(C)c(=O)n(C)c3n2)c1 (stereo unspecified)	-2%[57.1 µM]	17%[57.1 µM]	22%	-7%	x	11%	x	x	x
CN(c1ccccc1)c1ccc(/C=C/[N+](=O)[O-])cc1	-5%	u	65%	29µM*	-4%	u	2	71µM*	22µM*
Cc1ccc(S(=O)(=O)c2nnn3c2nc(NC(C)c2ccccc2)c2sccc23)cc1 (stereo unspecified)	21%	44%	-7%	u	x	29%	-9	2%	14µM*
O=c1[nH]c(/C=C/c2cccc([N+](=O)[O-])c2)c([N+](=O)[O-])c(=O)[nH]1	5%[57.1 µM]	-51%	6%	45µM*	1%	-10%	4	-16%	32µM*
CCOC(=O)c1ccc(N2C(=O)c3n[nH]c(-c4cccs4)c3C2c2cccc(O)c2)cc1 (stereo unspecified)	-5%	-5%	u	u	-5%	u	4	0%	16µM*
O=C(Oc1ccc2c(c1)O/C(=C\c1ccncc1)C2=O)c1ccccc1	-20%	u	81%	52µM*	-2%	16%	3	1%	35µM*
CCc1ccc(NC(=O)Cn2nnc(-c3ccccc3N)n2)cc1	0%	7%	-4%	32%	x	u	x	x	x
SMILES	TrxR1 substrate	rTrxR1 inhibitor	HEK293 tox	IDH1 R132H inh	GLP1R ag	GLP1R inv ag	IDH1 autofl	WT IDH1 inh	mIDH1 confirm
COCC(=O)N(Cc1ccccc1)c1ccccn1	-4%	-4%	-12%	2%	-6%	0%	x	x	x
Cc1ccc(-n2c(SCC(=O)O)nc3c(sc(=S)n3-c3ccc(C)c(C)c3)c2=O)cc1	-7%	-8%	5%	5%	-2%	-22%	x	x	x
Cc1ccc2c(c1)c1ccc3c(c1n2C)C(=O)C=CC3=O	3%	40µM*	-12%	41µM*	4%	9%	2	60%	22µM*
Cc1ccc(C)c(S(=O)(=O)c2nnn3c2nc(Nc2ccc(F)c(Cl)c2)c2sccc23)c1	15%	36%	-14%	u	x	9%	4	-3%	u
O=C(/C=C/c1ccc(Cl)cc1)c1ccc([N+](=O)[O-])o1	-2%	5µM*	-2%	11µM*	-1%	8%	0	u	8.9µM*
CCOC(=O)c1cnc2ccc(OCC)cc2c1Nc1ccc(OCc2ccccc2Cl)cc1	2%	4%	8%	20%	x	u	x	x	x
Cc1cccc(N(C(=O)c2ccco2)C(C(=O)NC2CCCC2)c2ccco2)c1C (stereo unspecified)	-1%[57.1 µM]	1%[57.1 µM]	8%	u	5%	u	-5	8%	20µM*
